Results filed as inconclusive are left out. Active and inactive are the calls of the source. Calls follow the shape of the dose curve; as a rule, active = well fitted curve in the direction sought with a large enough effect; inconclusive = small, poorly fitted or top-dose-only effect, or another doubt; inactive = no such curve, though single readings can be large; an effect the other way counts as inactive or inconclusive.
What was measured:
[1] = qHTS of pediatric cancer cell lines to identify multiple opportunities for drug repurposing: Primary screen for NB-EBc1 cells (AID 1347095)
Method in brief: (§1)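 Cells seeded at 500-1,000 cells/well in growth media, rested 5 hours at 37 degrees C, 5% CO2, then dosed; MIPE compounds at 11-point (from 0.78 nM) and NPC at 8-point (from 0.59 nM) final concentrations. Viability by CellTiter-Glo luminescence after 48 hours.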

[2] = qHTS of pediatric cancer cell lines to identify multiple opportunities for drug repurposing: Primary screen for U-2 OS cells (AID 1347096); also: nearly all actives have a fitted effect of over 50% in size
Method in brief: (§2)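 Cells (500-1,000/well) rested 5 h, then received compounds for 48 h; metabolically active cells were measured by CellTiter-Glo luminescence. Final concentrations spanned up to 46 µM (MIPE, 11-point) or 0.59 nM-46 µM (NPC, 8-point) in primary screens, 11-point in follow-ups.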

[3] = qHTS of pediatric cancer cell lines to identify multiple opportunities for drug repurposing: Primary screen for Saos-2 cells (AID 1347097); also: nearly all actives have a fitted effect of over 40% in size
Method in brief: as §1

[4] = qHTS of pediatric cancer cell lines to identify multiple opportunities for drug repurposing: Primary screen for SK-N-SH cells (AID 1347098); also: nearly all actives have a fitted effect of over 65% in size
Method in brief: as §2

[5] = qHTS of pediatric cancer cell lines to identify multiple opportunities for drug repurposing: Primary screen for NB1643 cells (AID 1347099); also: nearly all actives have a fitted effect of over 50% in size
Method in brief: as §1

[6] = qHTS of pediatric cancer cell lines to identify multiple opportunities for drug repurposing: Primary screen for LAN-5 cells (AID 1347100)
Method in brief: as §2

[7] = qHTS of pediatric cancer cell lines to identify multiple opportunities for drug repurposing: Primary screen for BT-12 cells (AID 1347101); also: nearly all actives have a fitted effect of over 25% in size
Method in brief: as §2

[8] = qHTS of pediatric cancer cell lines to identify multiple opportunities for drug repurposing: Primary screen for Rh18 cells (AID 1347102); also: nearly all actives have a fitted effect of over 65% in size
Method in brief: as §2

[9] = qHTS of pediatric cancer cell lines to identify multiple opportunities for drug repurposing: Primary screen for OHS-50 cells (AID 1347103); also: nearly all actives have a fitted effect of over 40% in size
Method in brief: as §2

[10] = qHTS of pediatric cancer cell lines to identify multiple opportunities for drug repurposing: Primary screen for RD cells (AID 1347104); also: nearly all actives have a fitted effect of over 55% in size
Method in brief: as §1
Potency is read from the fitted curve at half-maximal effect.

SMILES | Potency [1] | Potency [2] | Potency [3] | Potency [4] | Potency [5] | Potency [6] | Potency [7] | Potency [8] | Potency [9] | Potency [10]
Nc1ccccc1NC(=O)c1ccc(CNC(=O)OCc2cccnc2)cc1 | 1320 nM (active) | 1870 nM (active) | 2350 nM (active) | 17100 nM (active) | 1870 nM (active) | 833 nM (active) | 7690 nM (active) | 2960 nM (active) | 863 nM (active) | 5260 nM (active)
Nc1ccn([C@@H]2CS[C@H](CO)O2)c(=O)n1 | inactive | inactive | inactive | inactive | inactive | inactive | inactive | inactive | inactive | inactive
COc1cccc2c(NCc3ccccc3)nc(-n3c(N)nc4ccccc43)nc12 | 9350 nM (active) | 9350 nM (active) | 3720 nM (active) | 10800 nM (active) | 9350 nM (active) | 9350 nM (active) | 10900 nM (active) | 9350 nM (active) | 9680 nM (active) | 
CC(C)C[C@H](NC(=O)CNC(=O)c1cc(Cl)ccc1Cl)B(O)O | 526 nM (active) | 743 nM (active) | 18700 nM (active) | 383 nM (active) | 590 nM (active) | 132 nM (active) | 344 nM (active) | 235 nM (active) | 6110 nM (active) | 1320 nM (active)
Cc1cc(Nc2nc(N[C@@H](C)c3ccc(F)cc3)c(C#N)cc2F)n[nH]1 | 662 nM (active) | inactive | 2350 nM (active) | 3410 nM (active) | 935 nM (active) | 418 nM (active) | inactive | 5900 nM (active) |  | 
CC(C)c1ccc(Cn2ccc3c4c(N)nc(NC5CC5)nc4ccc32)cc1 | 4690 nM (active) | 18700 nM (active) | 4690 nM (active) | 21500 nM (active) | 18700 nM (active) | 18700 nM (active) | 4320 nM (active) | 18700 nM (active) | 4850 nM (active) | 14800 nM (active)
Nc1ccccc1NC(=O)c1ccc(CNc2nccc(-c3cccnc3)n2)cc1 | 743 nM (active) | 4690 nM (active) | 2350 nM (active) | 2410 nM (active) | 296 nM (active) | 743 nM (active) | 4850 nM (active) | 2090 nM (active) | 968 nM (active) | 2960 nM (active)
CN(c1ncccc1CNc1nc(Nc2ccc3c(c2)CC(=O)N3)ncc1C(F)(F)F)S(C)(=O)=O | 4690 nM (active) | inactive | 6620 nM (active) | 24100 nM (active) | 2350 nM (active) |  | 10900 nM (active) | inactive | 5440 nM (active) | 10500 nM (active)
O=C(c1ccc(Nc2nccc(-c3cc4ccccc4s3)n2)cc1)N1CCC(N2CCCC2)CC1 | 23500 nM (active) | 23500 nM (active) | 16600 nM (active) | 19200 nM (active) | 11800 nM (active) | 11800 nM (active) | 27300 nM (active) | 14800 nM (active) | 7690 nM (active) | 10500 nM (active)
Cc1ccc(-c2ncn(-c3ccc(Nc4nccc(-c5cccc(N6CCOCC6)c5)n4)cc3)n2)cn1 | 209 nM (active) | 235 nM (active) | 93.5 nM (active) | 383 nM (active) | 52.6 nM (active) | 66.2 nM (active) | 122 nM (active) | 52.6 nM (active) | 217 nM (active) | 105 nM (active)
O=C(Nc1cc(C(F)(F)F)cc(C(F)(F)F)c1)c1cc(Cl)ccc1O | 296 nM (active) | 4690 nM (active) | 2640 nM (active) | 2410 nM (active) | 372 nM (active) | 332 nM (active) | 1720 nM (active) | 4180 nM (active) | 432 nM (active) | 662 nM (active)
CC[C@@]1(O)C(=O)OCc2c1cc1n(c2=O)Cc2cc3cc(O)ccc3nc2-1 | 11.8 nM (active) | inactive | 66.2 nM (active) | 429 nM (active) | 59 nM (active) | 13.2 nM (active) | 385 nM (active) | 418 nM (active) | 34.3 nM (active) | 1320 nM (active)
Cc1cc(Nc2cc(N3CCN(C)CC3)nc(C=Cc3ccccc3)n2)n[nH]1 | 4290 nM (active) | 34000 nM (active) | 3030 nM (active) | 3500 nM (active) | 34000 nM (active) | 679 nM (active) | 7890 nM (active) | 3820 nM (active) | 2220 nM (active) | 21500 nM (active)
COCCOc1ccc2c(c1)ncn2-c1ccc2cccc(N3CCC(N)CC3)c2n1 | 23500 nM (active) | 18700 nM (active) | 18700 nM (active) | 21500 nM (active) | 23500 nM (active) | 9350 nM (active) | 27300 nM (active) | 26400 nM (active) | 19300 nM (active) | 29600 nM (active)
NC(=O)Nc1cc(-c2cccc(F)c2)sc1C(=O)N[C@H]1CCCNC1 | 296 nM (active) | 935 nM (active) | 1320 nM (active) | 1710 nM (active) | 526 nM (active) | 469 nM (active) |  | 13200 nM (active) | 172 nM (active) | 3720 nM (active)
COc1cc2c(Oc3ccc(NC(=O)C4(C(=O)Nc5ccc(F)cc5)CC4)cc3F)ccnc2cc1OCCCN1CCOCC1 | 4180 nM (active) | 14800 nM (active) | 2640 nM (active) | 2410 nM (active) | 6620 nM (active) | 372 nM (active) | 19300 nM (active) | 4690 nM (active) | 385 nM (active) | 8330 nM (active)
CN1CCN(Cc2ccc(NC(=O)Nc3ccc(Oc4cc(NC(=O)C5CC5)ncn4)cc3)cc2C(F)(F)F)CC1 | 935 nM (active) | inactive | 590 nM (active) | 764 nM (active) | 526 nM (active) | 2350 nM (active) | 485 nM (active) |  | 485 nM (active) | 662 nM (active)
CC[C@@H]1C(=O)N(C)c2cnc(Nc3ccc(C(=O)NC4CCC(N5CCN(CC6CC6)CC5)CC4)cc3OC)nc2N1C(C)C (some centres undefined) | 332 nM (active) | 11800 nM (active) | 526 nM (active) | 607 nM (active) | 469 nM (active) | 52.6 nM (active) | 6110 nM (active) | 6620 nM (active) | 122 nM (active) | 187 nM (active)
O=c1[nH]nc(Sc2ncc([N+](=O)[O-])s2)n1-c1ccc2c(c1)OCCO2 | 2640 nM (active) | 11800 nM (active) | 10500 nM (active) | 12100 nM (active) | 4690 nM (active) | 8330 nM (active) | 17200 nM (active) | 9350 nM (active) | 9680 nM (active) | 13200 nM (active)
O=c1c2ccccc2nc2n1CCc1c-2[nH]c2ccccc12 | inactive | inactive | inactive | inactive | inactive | inactive |  | inactive | inactive | inactive
Nc1cccc(-c2cc3c(Oc4cccc(O)c4)ncnc3[nH]2)c1 | 3720 nM (active) | inactive | 1870 nM (active) | 3040 nM (active) | 20900 nM (active) | 11800 nM (active) |  | 11800 nM (active) |  | 9350 nM (active)
c1nc2nc(Nc3ccc(N4CCOCC4)cc3)nc(NC3CCCCC3)c2[nH]1 | 3720 nM (active) | inactive | 4690 nM (active) | 4290 nM (active) | 1660 nM (active) | 469 nM (active) | 21700 nM (active) | 9350 nM (active) | 2170 nM (active) | 13200 nM (active)
Clc1cccc(-n2nnnc2NCc2ccccc2Oc2ccccn2)c1Cl | inactive | inactive | inactive | inactive | inactive | inactive |  | inactive |  | inactive
O=c1[nH]c(=O)n(C2CCCO2)cc1F (centres undefined) | inactive | inactive | inactive | inactive | inactive | inactive | inactive | inactive | inactive | inactive
O=C(C=Cc1cccc(S(=O)(=O)Nc2ccccc2)c1)NO | 1910 nM (active) | 5400 nM (active) | 6790 nM (active) | 6220 nM (active) | 679 nM (active) | 1210 nM (active) | 11100 nM (active) | 1910 nM (active) | 3950 nM (active) | 9590 nM (active)
CN(C)CC(C)(C)CNc1nn2c(-c3ccccc3)nnc2cc1C1CCC1 | 264 nM (active) | inactive | 5900 nM (active) | 1210 nM (active) | 935 nM (active) | 418 nM (active) |  |  | 1370 nM (active) | 
Cc1cc(Nc2cc(NC(=O)c3c(Cl)cccc3Cl)ccn2)nc(N)n1 | 332 nM (active) | 18700 nM (active) | 1050 nM (active) | 6070 nM (active) | 11800 nM (active) | 1870 nM (active) | 544 nM (active) |  | 8630 nM (active) | 935 nM (active)
C[C@H]1C[C@@H]2[C@@H]([C@@H](O)C[C@@]3(C)[C@H]2CC[C@]3(O)C(=O)CO)[C@@]2(C)C=CC(=O)C=C12 | inactive | inactive | inactive | inactive | inactive | inactive | inactive | inactive | inactive | inactive
CC[C@H]1CN2CCc3cc(OC)c(OC)cc3[C@H]2C[C@@H]1C[C@@H]1NCCc2cc(OC)c(OC)cc21 | 935 nM (active) | 1180 nM (active) | 526 nM (active) | 341 nM (active) | 418 nM (active) | 833 nM (active) | 193 nM (active) | 2090 nM (active) | 485 nM (active) | 469 nM (active)
COc1ccc(-n2nc(C(N)=O)c3c2C(=O)N(c2ccc(N4CCCCC4=O)cc2)CC3)cc1 | inactive | inactive | inactive | inactive | inactive | inactive |  | inactive | inactive | inactive

Reference: PubChem BioAssay (NCATS)
